High-throughput results from PubChem BioAssay.
NTMT1 inh – NTMT1 methyltransferase inhibition; Potency, µM (titrated, usually from 114 µM), for the others: at the highest dose activity change, negative = inhibition, usual class: inhibitors; NTMT1 MTase-Glo SAH luminescence, purified enzyme; 2.5% of 59,000 active; Q9BV86;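 also: potency is read from the fitted curve at half-maximal effect; plate controls were DMSO vehicle for no effect and no enzyme for full effect; nearly all actives have a fitted effect of over 65% in size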
FH mod – Identification of activators of human fumarate hydratase by quantitative high-throughput screening. Fumarate hydratase, mitochondrial (Homo sapiens), P07954. FH coupled MDH/diaphorase resazurin fluorescence, 15 min. Potency, µM (highest dose often 79.9 µM), without a hit: at the top dose activity change, negative = inhibition, most hits filed as inhibitors. 0.22% of 54,000 active. AID 1347055, 2019; also: potency is read from the fitted curve at half-maximal effect; % is scaled to controls: 0 for no effect and ±100 for the full control effect; the screen sought activators but most active calls are inhibition curves; nearly all actives have a fitted effect of over 45% in size
GALC G270D up – raises human GALC G270D mutant activity in cells; 145M-Twi-hGALC-G270D cells (Twitcher mouse brain line with human GALC G270D), HMU-beta-Gal fluorescence, 48 h; Potency, µM (doses to about 57.5 µM), usual class: activators; 0.1% of 45,000 active; AID 1159614; also: potency is read from the fitted curve at half-maximal effect; 0% is about no effect; nearly all actives have a fitted effect of over 65% in size
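Mutant human GALC (G270D), stably expressed in a Twitcher mouse brain cell line lacking endogenous GALC, is measured in live-treated cells via 6-hexadecanoylamino-4-methylumbelliferyl-β-galactoside hydrolysis (0.1 mM final, pH 5.2) with fluorescent detection.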
CLK4 inh-1 – CLK4 kinase inhibition, SAR round 2; shares compounds with NTMT1 inh; recombinant Clk4, Kinase-Glo ATP luminescence, 4.5 h; Potency, µM (doses to about 76.9 µM), for inactives: at the top dose activity, negative = inhibition, hits mostly inhibitors; 90% of 90 active
CLK4 inh-2 – inhibitors of human CLK4 kinase, SAR round 2; shares compounds with NTMT1 inh; AID 504421; 100% of 65 active; Potency, µM, hits mostly inhibitors; Reaction Biology kinase assay, 10 uM ATP; calls by dose curve
DYRK1A RBC – inhibitors of human DYRK1A kinase. shares compounds with NTMT1 inh. 90% of 65 active. Potency, µM, hits mostly inhibitors. Reaction Biology kinase assay, 10 uM ATP. AID 504424;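 active = compounds that showed inhibition of Dyrk1a and received a fitted potency; inactive = compounds that showed no inhibition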
CLK2 inh – inhibitors of human CLK2 kinase; shares compounds with NTMT1 inh; Reaction Biology kinase assay, 10 uM ATP; Potency, µM, hits mostly inhibitors; 90% of 65 active; AID 504427;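 active = compound that inhibits Clk2 kinase in the dose series, with an IC50 potency reported; inactive = no inhibition seen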
CLK3 RBC – blocks human CLK3 kinase activity; shares compounds with NTMT1 inh; recombinant CLK3 kinase assay, 10 uM ATP; Potency, µM, most hits filed as inhibitors; 40% of 65 active;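 active = compounds that inhibited Clk3 enough in the ten-dose series to give a half-maximal potency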
DYRK1B inh – DYRK1B kinase inhibition; shares compounds with NTMT1 inh; Recombinant Dyrk1b kinase assay, 10 uM ATP; Potency, µM, hits mostly inhibitors; 80% of 65 active; AID 504429;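 active = compounds whose dose response shows an inhibitor phenotype against the kinase Dyrk1b; inactive = compounds showing no inhibitor phenotype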
Target sequence (Q9Y463 whole entry, looked up): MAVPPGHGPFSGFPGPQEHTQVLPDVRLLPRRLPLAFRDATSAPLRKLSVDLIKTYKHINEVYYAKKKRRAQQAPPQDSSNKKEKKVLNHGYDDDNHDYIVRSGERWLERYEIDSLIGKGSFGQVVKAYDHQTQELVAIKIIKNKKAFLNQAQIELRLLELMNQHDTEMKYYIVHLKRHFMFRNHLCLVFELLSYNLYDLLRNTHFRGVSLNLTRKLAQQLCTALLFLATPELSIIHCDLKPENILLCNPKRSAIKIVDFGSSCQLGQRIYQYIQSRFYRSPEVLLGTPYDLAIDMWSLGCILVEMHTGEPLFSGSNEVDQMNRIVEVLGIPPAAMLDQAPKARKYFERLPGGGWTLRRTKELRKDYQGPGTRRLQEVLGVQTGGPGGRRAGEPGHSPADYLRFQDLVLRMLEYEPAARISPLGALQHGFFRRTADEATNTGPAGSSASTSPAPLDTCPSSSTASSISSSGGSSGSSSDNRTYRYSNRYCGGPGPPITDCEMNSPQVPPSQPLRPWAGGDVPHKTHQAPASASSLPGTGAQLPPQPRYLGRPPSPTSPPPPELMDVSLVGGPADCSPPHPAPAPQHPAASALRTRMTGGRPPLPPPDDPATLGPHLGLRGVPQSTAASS
CLK1 RBC – blocks human CLK1 kinase activity; shares compounds with NTMT1 inh; recombinant Clk1 kinase assay, 10 uM ATP; Potency, µM, usual class: inhibitors; 90% of 65 active; AID 504430;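 active = compounds that block the splicing kinase Clk1 enough to give a fitted half-inhibition concentration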
NNMT counter – counter-screen for NTMT1 inhibitors: human NNMT inhibition | shares compounds with NTMT1 inh | NNMT MTase-Glo luminescence, SAH detection | Potency, µM (series often up to 57.1 µM), for inactives: at the top dose activity, negative = inhibition, most hits filed as inhibitors | 10% of 120 active
Active calls of the source: *; i = inactive; u = inconclusive; x = not tested or not shown; [ ] = another dose, or the depositor's remark. The full list was thinned out, with hits kept by preference. Unless noted, calls follow the shape of the dose curve; as a rule, active = well fitted curve in the direction sought with a large enough effect; inconclusive = small, poorly fitted or top-dose-only effect, or another doubt; inactive = no such curve, though single readings can be large; an effect the other way counts as inactive or inconclusive.

SMILES	NTMT1 inh	FH mod	GALC G270D up	others
CCc1nn(CC(=O)NC(C)CC)c(=O)c2cc3occc3n12 (stereo unspecified)	-1%	-6%	i
CN(CCc1ccco1)c1ncnc2ccc(-c3ccc4c(c3)OCO4)cc12	u	x	x	CLK4 inh-1=0.092µM*
C[C@@H]1COCCN1c1cc(C2(S(C)(=N)=O)CC2)nc(-c2ccnc3[nH]ccc23)n1 (stereo partly specified)	u	0%	x
COc1cccc(NC(=O)CSc2nc3ccc(NC(=O)c4ccco4)cc3s2)c1	7%	-25%	i
CC[C@@H](Oc1cccc(CN(CCCOc2ccc(OC)cc2)c2nc3ccccc3o2)c1)C(=O)O	5%	x	x
Cc1ccc(O)c([C@H](CCN(C(C)C)C(C)C)c2ccccc2)c1	u	0%[53.3 µM]	i
CC(=O)C1=C(O)C2c3c[nH]c4cccc(c34)CC2C(C)(C)N(C)C1=O (stereo unspecified)	u	-5%	x
Cc1c(-c2ccc(Cl)cc2)c(=O)oc2c(CN3CCN(C)CC3)c(O)ccc12	-2%	-10%	i
COc1cc(C(O)C(CO)Oc2ccc(CCCO[C@@H]3O[C@@H](C)[C@H](O)[C@@H](O)[C@H]3O)cc2OC)ccc1O (stereo partly specified)	7%[29.8 µM]	1%[53.3 µM]	x
CCc1ccc(NC(=O)Cn2c(=O)c(CNc3ccccc3)cc3cc(OC)c(OC)cc32)cc1	-21%	-24%	i
CCOC(=O)c1ccc(O)cc1	-5%[57.5 µM]	2%[53.3 µM]	i
C[C@@H](Oc1cc(-c2cnn(C3CCNCC3)c2)cnc1N)c1c(Cl)ccc(F)c1Cl	18µM*	-8%	x	NNMT counter=u
Cc1ccc(-c2ccc(C(C)Nc3nc(-c4ccccc4C(C)C)ncc3C)cc2)cn1 (stereo unspecified)	-4%	x	x
Cn1ncnc1[C@@H]1c2n[nH]c(=O)c3cc(F)cc(c23)N[C@H]1c1ccc(F)cc1	3%[57.5 µM]	-4%	x
COc1ccc(C2=N[C@@H](c3ccc(Cl)cc3)[C@@H](c3ccc(Cl)cc3)N2C(=O)N2CCNC(=O)C2)c(OC(C)C)c1	2%[57.5 µM]	-7%	x
Fc1ccccc1CNCc1ccc(-c2ccnc3[nH]ccc23)cc1	u	-6%	x	NNMT counter=u
O=C(O)c1cc(C(F)(F)F)ccc1N1CC[C@H](OCc2ccccn2)C1	u	1%	x
C(#Cc1nc2ncccc2nc1OCCN1CCCC1)c1ccccc1	u	-2%	x
c1csc(CNc2ncnc3ccc(-c4ccc5c(c4)OCO5)cc23)n1	12%	x	x	CLK4 inh-1=0.046µM*;CLK4 inh-2=0.05*;DYRK1A RBC=0.07µM*;CLK2 inh=0.41µM*;CLK3 RBC=3.5µM*;DYRK1B inh=0.45µM*;CLK1 RBC=0.18µM*
Cc1nc(C)c(CN2CCN(C(c3ccc(F)cc3)c3ccc(F)cc3)CC2)nc1C	19%	x	x
O=c1c(-c2ccc(O)cc2)coc2cc(O)ccc12	u	-28%[53.3 µM]	x
CC(Nc1nc(-c2ccccc2C(F)(F)F)nc2ccccc12)c1ccc(-c2ccncc2)cc1 (stereo unspecified)	4%[57.5 µM]	x	x
O=C(O)c1ccc(-c2ccc3ncnc(NCC4CCCO4)c3c2)o1 (stereo unspecified)	-4%	x	x	CLK4 inh-1=0.82µM*;CLK4 inh-2=3.4*;DYRK1A RBC=30µM*;CLK2 inh=20µM*;CLK3 RBC=i;DYRK1B inh=12µM*;CLK1 RBC=44µM*
CCc1nc(C(N)=O)c(Nc2ccc(N3CCC(N4CCN(C)CC4)CC3)c(OC)c2)nc1NC1CCOCC1	20µM*	-1%[53.3 µM]	x	NNMT counter=-16%[38.3 µM]
OCc1ccc(-c2ccc3ncnc(NCC4CCCO4)c3c2)o1 (stereo unspecified)	x	x	x	CLK4 inh-2=13*;DYRK1A RBC=i;CLK2 inh=i;CLK3 RBC=i;DYRK1B inh=45µM*;CLK1 RBC=50µM*
COc1ccc2cc3c(NC(=O)c4ccco4)nn(C)c3nc2c1	-11%[57.5 µM]	-8%	x	NNMT counter=-12%
C[N+]1(CC2COC(c3ccccc3)(c3ccccc3)O2)CCCCC1 (stereo unspecified)	u	0%[20.6 µM]	i	NNMT counter=-18%[28.6 µM]
COc1ccc(CNC(=O)Cc2c(C)c3cc4c(C)coc4c(C)c3oc2=O)cc1OC	-8%	-4%	i
